The panel holds about 83,000 compounds, 20% with a hit somewhere; the sample as a whole holds those more often.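 Note: values are percent growth. 100 is the growth of untreated cells, values between 100 and 0 indicate rising inhibition; between -100 and 0 indicates cell death.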 A number with no mark means an inactive call. The source made the active and inactive calls.

For this assay, the system named is HCT-15 colon. As to the kind of experiment: NCI-60 one-dose screen, 48 h (100 = growth as untreated, 0 = no growth, -100 = all killed). Conditions: 10 µM unless noted. On the procedure: Growth inhibition of the HCT-15 human tumor cell line is measured as a screen for anti-cancer activity. Cells are grown in 96 well plates and exposed to the test compound for 48 hours. Compounds are tested at a single concentration, which is 10^-5 M for most compounds. The reported endpoint is percent growth (GI% or GIPRCNT), where numbers from 0 - 100% represent growth inhibition, and numbers from -100% - 0 represent cell death. For example, a value of 40 represents 60% growth inhibition. A value of 0 means no net growth occurred over the course of the experiment. A value of -40 indicates 40% of cells at the beginning of the experiment died by the end of the experiment. A value of -100 means all cells are dead at the end of the experiment.
NCI-60 Human Tumor Cell Lines Screen was performed using the standard one-dose NCI protocol, which is described in more detail at https://dtp.cancer.gov/discovery_development/nci-60/default.htm.
Compounds with GIPRCNT values below 10 were considered active. Activity score was based on GIPRCNT using the following formula: […]
Score is 0 for GIPRCNT values of 100 or above, 50 for GIPRCNT values of 0, and 100 for GIPRCNT values of -100.
As to `CC1=CN2C(=O)C3C4=C(CCCC4)SC3N=C2CN1c1c(C)cccc1C` (stereo not given), the growth was 49.8%.
Regarding `COc1ccc(N2CCN(c3nc(-c4cc(OC)c(OC)c(OC)c4)nc4ccccc34)CC2)cc1`, the growth is 61.8%.
Take `Cc1ccc(/C=C/c2c(C(=O)/C=C/c3ccc(C(F)(F)F)cc3)c(C)nc3ccccc23)cc1`: the growth was -29.6% (active).
With `C=C1C(=O)O[C@H]2[C@H]1CC/C(COC(=O)C(=O)c1cn(C)c3ccc(OC)cc13)=C\CC[C@@]1(C)O[C@@H]21`, the growth was -53.1% (active).
On to `COc1cc(C2CC(c3ccc(Nc4ccnc5cc(Cl)ccc45)cc3)=NN2C=O)cc(OC)c1OC` (stereo not given), for which the growth was 48.8%.
With `COc1ccc(Nc2nnc(SCc3ccccc3F)s2)cc1` the figure was 103%.
On to `Cc1ccc2nc3ccccc3c(NCc3ccccc3)c2c1`, for which the growth was 18%.
With `O=[N+]([O-])c1ccc(OCCO)cc1` the figure was 101%; with `C=C(C)[C@@H]1CC=C2c3sc(-c4ccc(C)cc4)nc3C[C@@H](C)[C@]2(C)C1`, 104%.
For `COc1ccc(NC(=O)CSc2nnc(-c3cc(-c4ccc(S(N)(=O)=O)cc4)nc4ccccc34)n2-c2ccccc2)cc1`, the growth was 89%.
Turning to `COc1ccc(C2c3ccc4ccccc4c3Oc3nc(C)[nH]c(=O)c32)cc1` (stereo not given), the growth was 99.6%.
For `COc1cc(N=Nc2ccc(N)cc2)c(OC)cc1N=Nc1ccccc1.[Cl][Zn][Cl]`, the growth is 91.2%.
The value for `Cc1ccc(C(=O)C2=C(O)C(=O)N(Cc3cccnc3)C2c2ccccc2F)o1` (stereo not given) was 93.8%; that for `Cc1ccc(/C=C/c2c(C(=O)/C=C/c3ccc(Cl)cc3)c(C)nc3ccccc23)cc1` was -39.9% (active); that for `CC(C)=C[C@@H]1c2c(c3ccccc3n(C)c2=O)O[C@H]2c3c(c4ccccc4n(C)c3=O)OC(C)(C)[C@@H]12` was 65.4%.
For the molecule `Fc1ccc(CNc2c3ccccc3nc3ccccc23)cc1F`, the growth was 18%.
With `O=C1/C(=C/c2ccc(F)cc2)C=C(c2ccccc2)N1CCc1ccccc1` the figure was 77.9%.
For the molecule `CNc1ccc(NC)c2c1C(=O)c1ccccc1C2=O`, the growth is 77.1%.
The value for `O=C(N=c1oc2ccccc2cc1-c1cc2ccccc2[nH]1)c1ccc(Cl)cc1` was 25.7%.
Turning to `Cc1ccc2nc(NC(=O)CSc3nc(-c4ccccc4)c(C#N)c(=O)n3Cc3ccccc3)sc2c1`, the growth was 96.6%.
`CCCCCCCC/C=C\CCCCCCCCOc1ccccc1CC(=O)NCC[N+](C)(C)C`: the growth is 56.6%.
With `COc1ccc2c(c1)C(=O)/C(=C/c1cccc(OCC(=O)Nc3nc(C)c(C)s3)c1)O2`, the growth is 12.3%.
For `Cc1nn(-c2ccccc2)c(Cl)c1/C=C(/NC(=O)c1ccccc1)c1nc2ccccc2[nH]1`, the growth was 94.1%.
Consider `O=C(Nc1ccccc1-c1nc2ccccc2c(=O)[nH]1)c1cc2ccccc2[nH]1`, for which the growth was 98.6%.
Take `CS(=O)c1cccc(-c2ccc3nc(N)n(-c4ccc(C(F)(F)F)cc4)c(=O)c3c2)c1` (stereo not given): the growth was 105%.
Regarding `N/C(=N\c1nc2ccccc2s1)NC(=O)Nc1cccc(Cl)c1`, the growth was 17.9%.
Consider `CC1CC(C(C)(C)C)C(=O)C(C(C)(C)C)C1` (stereo not given), for which the growth was 97.8%.
As to `CC1(C)CC(=O)CC2(C1)N=C(N)Nc1nc3ccccc3n12` (stereo not given), the growth was 98.2%.
For the molecule `COc1c(CCC[P+](c2ccccc2)(c2ccccc2)c2ccccc2)cc2c(c1OC)OCO2`, the growth was 92.3%.
On to `Cc1ccc2c(c1)Sc1c(ccc3ccccc13)N2`, for which the growth is 32.3%.
In the case of `COC(=O)[C@]12CC[C@@H](C)[C@H](C)[C@@H]1C1=CC[C@@H]3[C@@]4(C)C(C=O)=C[C@@](C)(COC(C)=O)C4=CC[C@@]3(C)[C@]1(C)CC2`, the growth is -41.6% (active).
The value for `CCOc1ccccc1-c1cc(-c2cccs2)c(C#N)c(=O)[nH]1` was 56.8%; that for `COC(=O)c1c2c(c[n+]([O-])c1C)C(=O)C=CC2=O` was 12.4%.
Regarding `CN1CCN(CCCOc2ccc3nc(Nc4ccc(F)c(F)c4)ccc3c2)CC1`, the growth was -29.3% (active).
Turning to `Cn1c(=O)c2c(nc(Cl)n2CCl)n(C)c1=O`, the growth is 13.6%.
In the case of `C[n+]1cc2c3c(ccc2c2ccc4cc5c(cc4c21)OCO5)OCO3`, the growth was -81.2% (active).
For the molecule `O=C(/C=C/c1ccc(Cl)nc1)c1ccc(Cl)cc1Cl`, the growth was 69.2%.
Regarding `NC1=NCc2nc3ccccc3c(=O)n2C1`, the growth was 99.2%.
`CCOc1ccccc1-n1c(CN2CCN(C(=O)COc3ccc(CNCCCCCCN4C5CCCC4CC(OC(=O)Nc4cc(C)ccc4OC)C5)cc3)CC2)nc2ccccc2c1=O` (stereo not given): the growth was -84.4% (active).
The value for `c1cc2ccc3cc2cc1CNCCOCCNCc1ccc2ccc(cc2c1)CNCCOCCNC3` was 96.7%.

The values are drawn from PubChem BioAssay (NCI).
